# VLA-4 inh – inhibition in a human VLA-4 binding assay. 0.2% of 330,000 active. VLA-4 expressing cells, ligand binding flow cytometry. inhibition, % (about 7 µM as worked out from the volumes in the protocol); in the data active = inhibition above about 50%
# PKA-R2B act – activators of human PKA-R2B complex; P22694+P31323; PKA-R2B holoenzyme dissociation, Cy5-IP20 fluorescence polarization; R2B truncated from residue 108, S112A mutant; 0% DMSO only, 100% 113 µM cGMP; activation, % at 11.4 µM; 0.079% of 340,000 active; AID 504700;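 active = activation above a cutoff set at the mean over all compounds plus 3 SD, cut at about 18% in these data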;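 also: higher means more holoenzyme dissociation and a rise in polarization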
# PKA-R1A act – activators of PKA-R1A complex; P00514+P68181; PKA-R1A dissociation, Cy5-IP20 fluorescence polarization; scaled: DMSO 0%, 113 µM cGMP 100%; activation, % at 11.4 µM; 0.083% of 340,000 active; AID 504707;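 active = percent activation above the mean of all tested compounds plus 3 SD, cut at about 19% in these data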;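 also: higher means more PKAc released from R1A so a rise in polarization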
# ATG4B inh – blocks human ATG4B protease cleavage of LC3 substrate; Q9Y4P1; 0.51% of 340,000 active; inhibition, % at 8.33 µM; ATG4B cleavage of LC3-PLA2, NBD-HPC fluorescence, 1 h; AID 504462; in the data active = inhibition above about 40%
# NRP1-CendR mod – NRP-1/CendR interaction modulation. FAM-RPARPAR peptide binding to NRP-1, fluorescence polarization. inhibition, % at 25 µM. 0.85% of 360,000 active;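 active = inhibition or corrected inhibition above about 18%, plus a signal ratio from 0.5 to 1.5, limit read from the data, passing the limit was not always enough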
# Target sequence (O14786 whole entry, looked up): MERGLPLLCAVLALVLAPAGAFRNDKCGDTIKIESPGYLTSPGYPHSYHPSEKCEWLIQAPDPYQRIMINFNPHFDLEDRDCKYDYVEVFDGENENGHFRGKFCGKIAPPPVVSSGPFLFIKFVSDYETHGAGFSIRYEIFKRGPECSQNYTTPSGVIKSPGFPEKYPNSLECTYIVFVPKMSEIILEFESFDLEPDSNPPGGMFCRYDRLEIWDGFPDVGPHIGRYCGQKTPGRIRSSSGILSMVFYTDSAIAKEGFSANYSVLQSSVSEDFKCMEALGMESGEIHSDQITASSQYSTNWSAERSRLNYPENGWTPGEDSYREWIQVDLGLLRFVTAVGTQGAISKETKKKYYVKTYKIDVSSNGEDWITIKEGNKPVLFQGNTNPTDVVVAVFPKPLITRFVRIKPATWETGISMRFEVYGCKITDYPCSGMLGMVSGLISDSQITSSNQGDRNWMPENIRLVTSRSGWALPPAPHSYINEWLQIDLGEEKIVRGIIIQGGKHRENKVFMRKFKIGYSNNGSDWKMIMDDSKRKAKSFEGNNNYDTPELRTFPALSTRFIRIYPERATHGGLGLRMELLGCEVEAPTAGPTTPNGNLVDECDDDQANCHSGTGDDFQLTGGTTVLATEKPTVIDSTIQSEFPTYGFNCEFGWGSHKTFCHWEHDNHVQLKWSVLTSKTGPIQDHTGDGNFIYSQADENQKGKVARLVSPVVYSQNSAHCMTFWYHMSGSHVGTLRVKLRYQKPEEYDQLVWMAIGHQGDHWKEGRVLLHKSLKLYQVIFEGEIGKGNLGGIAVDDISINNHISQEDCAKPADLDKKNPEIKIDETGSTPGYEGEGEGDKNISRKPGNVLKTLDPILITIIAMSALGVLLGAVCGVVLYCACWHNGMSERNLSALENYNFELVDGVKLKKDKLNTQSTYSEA
# The depositor's hits bear a star; . = not tested or not shown. The list is not random: actives were taken first. Their share in the collection is about 1.6%.
SMILES,VLA-4 inh,PKA-R2B act,PKA-R1A act,ATG4B inh,NRP1-CendR mod
CN(C)CCCN(C(=O)c1ccc(S(=O)(=O)N(C)Cc2ccccc2)cc1)c1nc2cc3c(cc2s1)OCO3,4,9,-3,23,9
O=C(NC1CCCC1)C(C1CC1)n1c(-c2ccnc3ccccc23)nc2ccccc21 (stereo not drawn),.,.,.,.,-9
C/C(=N\NC(=S)NCCc1ccccc1)c1cccs1,13,-12,-9,-7,28*
CN(CCc1ccccc1)c1cc2c(c3c1ccn3C)C1CCC2C1 (stereo not drawn),.,.,.,.,9
O=C(NCC1CCCO1)c1cc(-c2ccncc2)nc2ccccc12 (stereo not drawn),.,-7,-2,15,5
CC1(c2ccc(OC(F)F)cc2)NC(=O)N(CC(=O)Nc2ccc(OC(F)F)cc2)C1=O (stereo not drawn),3,1,-4,-10,18*
CN(C)CCOC(c1ccccc1)c1ccccc1,21,.,.,-7,-5
O=C(NCCc1ccccc1)C1=CCN(S(=O)(=O)c2ccccc2)CC1,14,6,-7,4,8
CCOCc1nnc(NC(=O)c2cc(C(=O)OC)cc([N+](=O)[O-])c2)s1,11,-10,10,-9,-3
COc1ccc(C(=O)N/C(=C\c2cn(S(=O)(=O)N(C)C)c3ccccc23)C(=O)NCCCN2CCOCC2)cc1,8,1,7,-12,8
CCOc1ccc(NC(=O)C2CCCN2S(=O)(=O)c2ccc3c(c2)C(C)(C)C(=O)N3C)cc1 (stereo not drawn),7,5,-5,-5,3
COc1cc(/C=C2\C(=N)N3N=C(C)SC3=NC2=O)cc(OC)c1OCCOc1ccccc1C,0,-4,-13,12,-11
O=C(N[C@H](CO)c1ccccc1)[C@H]1O[C@@H](n2ccc(=O)[nH]c2=O)[C@H](O)[C@@H]1O,.,.,.,.,-5
COc1ccc(CNC(=O)[C@@H]2CC=C[C@@H]3CCN(Cc4ccc(Cl)c(Cl)c4)C(=O)[C@@H]32)cc1,-3,-4,1,-10,30*
CCCCC1CCC(C(=O)NC2CCS(=O)(=O)C2)CC1 (stereo not drawn),15,-9,8,5,38*
CCC(=O)N1CCC1(C)C(=O)Nc1ccc(OC(F)F)cc1 (stereo not drawn),.,.,.,.,-6
CS(=O)(=O)N(CC(=O)NCCSCc1ccccc1)c1ccccc1Br,10,-7,-2,-6,4
CC(C)C(=O)N1CCC2(CC1)Oc1ccc(F)cc1C(=O)C21CC(c2ccc(Cl)cc2)=NO1 (stereo not drawn),-6,-16,-5,-6,25*
CN(CC(=O)Nc1ccc(F)c(F)c1F)C(=O)C1CSC2(C)CCC(=O)N12 (stereo not drawn),9,4,0,-6,12
CC1(c2nnc(-c3ccc(Cl)cc3)o2)CC(c2cccc(Cl)c2)=NO1 (stereo not drawn),3,0,-4,-9,25*
CCOc1cc(/C=N/NC(=O)c2nnn(-c3nonc3N)c2C)ccc1OCc1cccc(F)c1,12,-3,-1,4,-2
Cc1ccc2c(C)c(C(=O)Nc3ccc(S(N)(=O)=O)cc3)oc2c1C,-2,-8,2,-6,40*
CO/N=C/CC(=O)c1cnc(-c2ccc(Cl)cc2)s1,-7,0,4,-2,26*
CCOC(=O)N1CCN(C(=O)COC(=O)c2ccc(S(=O)(=O)N(CC)CC)cc2)CC1,6,-12,12,-8,6
CCN(C[C@H]1N[C@@](Cc2ccccc2)(C(=O)OC)[C@H]2C(=O)N(Cc3ccccc3)C(=O)[C@@H]12)S(=O)(=O)c1ccc(OC)cc1,-12,1,-1,9,26*
SMILES,VLA-4 inh,PKA-R2B act,PKA-R1A act,ATG4B inh,NRP1-CendR mod
Cc1c(Cl)cnc(NC(=O)COC(=O)[C@H](C)NC(=O)c2ccccc2)c1Cl,2,-5,1,8,26*
COc1cccc(-c2cnc(C(O)c3ccc(C(C)(C)C)cc3)[nH]2)c1 (stereo not drawn),.,.,.,.,1
Cc1cc[n+](-c2[nH]c(=O)sc2/C=N/NC([S-])=Nc2ccccc2)cc1,-12,-2,-3,3,55*
CSCC[C@@H](C(=O)NCc1cccs1)N1Cc2ccccc2C1=O,9,-6,1,-5,21*
O=C(Nc1cc(S(=O)(=O)N2CCOCC2)ccc1OCC(F)(F)F)C1=COCCO1,2,-3,2,-5,-12
COc1ccccc1C(=O)Oc1ccc2c(c1)O/C(=C\c1ccncc1)C2=O,7,-3,-4,-2,5
O=C([C@@H]1CC=C[C@@H]2CCN(C3CCCCC3)C(=O)[C@@H]21)N1CCN(c2ccccc2)CC1,1,-5,6,-4,23*
Cc1ccccc1Nc1nn2c(=O)c3ccc(C(=O)N4CCCC(C)C4)cc3nc2s1 (stereo not drawn),.,-2,1,.,-11
Cc1ccc(S(=O)C(c2ccccc2)c2ccccc2)cc1 (stereo not drawn),.,3,-9,1,20*
CCC(=O)Nc1ccc2c(c1)OC[C@@H](C)N(Cc1cccc(F)c1)C[C@@H](C)[C@@H](OC)CN(C)C2=O,.,.,.,.,10

# Source: PubChem
